Source: PubChem BioAssay
GPR151 activ = activators of human GPR151 | AID 1508602 | activation, % at 11.2 µM | PathHunter beta-arrestin GPR151 cells, luminescence | actives 1% (n = 650,000); in the data active means activation above about 4.9%
MITF primary = human MITF inhibition, primary screen | O75030 | AlphaScreen MITF homodimerization, bead proximity signal | inhibition, % at 2.6 µM | actives 0.91% (n = 650,000) | AID 1259374; in the data active means inhibition above about 50%
FBW7 activator = activators of human E3 ligase FBW7 | actives 0.13% (n = 650,000) | AlphaScreen FBW7–phospho-cyclin E peptide binding, activator screen | normalized activity (activation), % at 26.1 µM | AID 1259310; in the data active means normalized activity above about 1.9%;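 further: purified mutant Fbw7 with reduced substrate affinity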
Target sequence (Q969H0 whole entry, looked up): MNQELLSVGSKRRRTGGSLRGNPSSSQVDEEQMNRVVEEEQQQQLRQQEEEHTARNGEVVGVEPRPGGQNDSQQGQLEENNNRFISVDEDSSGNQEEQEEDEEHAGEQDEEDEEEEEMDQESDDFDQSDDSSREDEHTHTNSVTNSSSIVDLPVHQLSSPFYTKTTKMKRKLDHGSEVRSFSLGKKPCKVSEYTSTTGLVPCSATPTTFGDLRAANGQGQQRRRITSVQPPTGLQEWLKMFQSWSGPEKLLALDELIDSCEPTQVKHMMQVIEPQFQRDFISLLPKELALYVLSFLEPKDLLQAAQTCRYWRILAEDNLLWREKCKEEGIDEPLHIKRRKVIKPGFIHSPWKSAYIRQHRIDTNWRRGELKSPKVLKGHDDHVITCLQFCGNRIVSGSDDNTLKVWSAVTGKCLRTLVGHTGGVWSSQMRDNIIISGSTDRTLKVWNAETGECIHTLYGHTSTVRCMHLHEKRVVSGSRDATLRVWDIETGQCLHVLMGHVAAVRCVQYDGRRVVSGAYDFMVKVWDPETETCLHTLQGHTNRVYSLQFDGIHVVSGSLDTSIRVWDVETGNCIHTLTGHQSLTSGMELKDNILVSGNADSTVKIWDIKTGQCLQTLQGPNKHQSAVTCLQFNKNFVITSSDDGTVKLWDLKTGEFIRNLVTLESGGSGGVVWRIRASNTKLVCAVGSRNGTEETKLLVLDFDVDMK
TEAD-YAP inh = TEAD-YAP interaction inhibition | HEK-TIYL cells, TEAD-Gal4/YAP UAS-luciferase luminescence | inhibition, % at 9.12 µM | actives 1.4% (n = 640,000); in the data active means inhibition above about 32%
Of the large screens only hits and unclear results are named; the others gave an inactive call; ! = not confirmed by another sample. A selection: hits, their analogues and other compounds. The true share with any hit is near 3.4%.

Cc1noc(C)c1-c1nc(Nc2ccc(N3CCOCC3)cc2)c2ncn(C3CCCCC3)c2n1	none
Cc1cc(C)nc(/N=C(\N)Nc2cccc(C)c2C)n1	none
COc1ccc(/C=C2\C=C(c3ccccc3)N(c3cc(C)ccc3C)C2=O)cc1	TEAD-YAP inh 42
Cc1cc(C(=O)CSc2nnc(N)s2)c(C)n1Cc1ccco1	TEAD-YAP inh 36.6
Cc1ccc(C2=NN=C(NC(=O)CSc3nnc(C)s3)SC2)cc1	TEAD-YAP inh 55
Cc1cnn(-c2cc(N/N=C/c3ccc(O)cc3O)ncn2)c1	none
Cc1ccc(N2C(=O)CSC2c2cccc([N+](=O)[O-])c2)cc1F (configuration not stated)	TEAD-YAP inh 34
CC1S/C(=N\N=C\c2c(Cl)cccc2Cl)NC1=O (configuration not stated)	none
COc1cccc2sc(Nc3nc(-c4ccncc4)cs3)nc12	TEAD-YAP inh 45
CC(C)Cc1cc(-c2ccccc2Cl)c(C#N)c(N)n1	none
COc1cccc(C2C3CCCC=C3C(C#N)=C(N)C2(C#N)C#N)c1 (configuration not stated)	none
Cc1ccccc1N(CC(=O)N1CCCC1)S(=O)(=O)c1ccc(Cl)cc1	none
O=C1CC(c2cccc([N+](=O)[O-])c2)c2c(ccc3ccccc23)N1 (configuration not stated)	TEAD-YAP inh 61
Nc1c(C(=O)Nc2cccc(C(=O)O)c2)sc2nc3c(cc12)CCC3	TEAD-YAP inh 57.5
O=S1(=O)CCC(NC(=S)Nc2ccc(OC(F)F)cc2)C1 (configuration not stated)	TEAD-YAP inh 41
Cc1cc(=O)[nH]c(SCC(=O)Nc2ccc(Br)cn2)n1	none
CC(C)(C)c1ccc(-c2nc3ccccc3c(=O)[nH]2)cc1	TEAD-YAP inh 83.2
CCc1ccc(C(=O)Nc2ccc(Br)cc2)cc1	none
COC(=O)Cn1cnc2c1c(=O)[nH]c(=O)n2C	none
COc1cccc(C(=O)Nn2c(=S)[nH]c3ccccc3c2=O)c1	TEAD-YAP inh 40
COc1ccccc1C(=O)Nc1cc(C(=O)c2ccccc2)ccc1N1CCOCC1	none
O=C(c1cc2ccccn2n1)N1CCc2ccccc21	TEAD-YAP inh 65.8
COc1ccc(C(=O)Nn2c(SCc3cccc([N+](=O)[O-])c3)nc3ccccc3c2=O)cc1	TEAD-YAP inh 71.6
CN(CCCNC(=O)c1cc2sccc2n1C)C1CCCCC1	none
O=C(O)COc1ccc(/C=C2\COc3ccccc3C2=O)cc1	none
Cn1c(=O)c2c(nc(NCC3CCCO3)n2Cc2cccc(F)c2)n(C)c1=O (configuration not stated)	none
O=c1c(-c2cc3ccccc3o2)coc2cc(O)ccc12	TEAD-YAP inh 36
CCCNc1ccc2ncc(-c3ccc(OC)c(OC)c3)n2n1	TEAD-YAP inh 34
O=C1CC(N2CCN(c3ccc(F)cc3)CC2)C(=O)N1 (configuration not stated)	none
CCOC(=O)C1=CN(Cc2ccc(OC)cc2)C=C(C(=O)OCC)C1c1ccccc1OC	none
Cc1c2c(=O)n(-c3nc4ccccc4s3)[nH]c2cc(=O)n1Cc1ccccc1Cl	MITF primary 91
FC(F)(F)c1ccccc1NC(=S)N/N=C1\CC2CC=CC12 (configuration not stated)	TEAD-YAP inh 47
CC1(C)CC(N2CCCCC2)=CC(=[N+]2CCCCC2)C1	TEAD-YAP inh 75.0
CCCCOc1ccc(C(=O)Nc2c3c(nn2-c2ccccc2C)CSC3)cc1	none
CC1=C(C(=O)Nc2cccc(F)c2)C(c2cccs2)C2=C(CC(C)(C)CC2=O)N1 (configuration not stated)	TEAD-YAP inh 58.3
N#Cc1cccc(NC(=O)Nc2cccc(Cl)c2)c1	none
CCOc1ccc(-n2cc(-c3ccccc3)c3c(N4CCCCC4)ncnc32)cc1	none
CCN1/C(=C/c2cc[n+](-c3ccc(Cl)cc3)cc2)C=Cc2ccccc21	TEAD-YAP inh 91
CCN(CC)c1ccc(/C=N/Nc2ncnc3nc[nH]c23)cc1	TEAD-YAP inh 76
COC(=O)c1c(C)oc2ccc(NS(=O)(=O)c3ccc(OC)cc3)cc12	TEAD-YAP inh 72.4
CCn1cccc(-c2nnc(SCC(=O)c3ccc(Cl)cc3)n2C)c1=O	none
CCOc1ccc(C(=O)/C=C/c2cc(OC)c(OC)c(OC)c2)cc1	TEAD-YAP inh 40
COc1ccc(-c2nc(-c3cccs3)no2)cc1	TEAD-YAP inh 74.6
COc1ccc(-n2nc(C(=O)NCC(=O)NCCc3ccc(OC)c(OC)c3)c3ccccc3c2=O)cc1	none
CCN(CC)CCNC(=O)c1ccc(Nc2cc(Nc3ccccc3C(=O)NC)c(C(F)(F)F)cn2)c(OC)c1	TEAD-YAP inh 64.2
Cc1ccc(Nc2ccc3nonc3c2[N+](=O)[O-])cc1C	none
CCC(CC)C(=O)Nc1cccc(C(=O)Nc2ccc3c(c2)OCCO3)c1	none
COc1cc(-c2nc(Nc3ccccc3F)c3ccccc3n2)cc(OC)c1OC	TEAD-YAP inh 32.4
